Test results taken from PubChem BioAssay.
Activity calls are given as the source filed them.

Experiments:
[1] = compounds binding Alexa647 anti-His antibody – biochemical, small-molecule microarray, 635 nm fluorescence, artefact control for SMM control protein annotation, primary screen (AID 1128); conditions: higher = more signal;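 further: score merges feature fluorescence with signal-to-noise for each printed compound spot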
[2] = test system: Human papillomavirus type 1a E7 protein (residues 1-88); assay: HPV1a E7 small-molecule binders, primary screen, biochemical, small-molecule microarray, residues 1-88, 635 nm (AID 1129); conditions: small-molecule microarray binding, fluorescence 635 nm; higher = more signal
[3] = molecular target: Focal adhesion kinase 1 (Homo sapiens) (UniProt Q05397); assay: PTK2 protein binding on printed compound slides – biochemical, small-molecule microarray, 635/667 nm fluorescence, BSA, DTT, primary screen (AID 1130); conditions: 635 nm fluorescence, higher = more signal;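 further: composite of spot emission at 667 nm and signal to noise over triplicate slides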
Sequence of Focal adhesion kinase 1 (Homo sapiens) (Q05397 whole entry, looked up): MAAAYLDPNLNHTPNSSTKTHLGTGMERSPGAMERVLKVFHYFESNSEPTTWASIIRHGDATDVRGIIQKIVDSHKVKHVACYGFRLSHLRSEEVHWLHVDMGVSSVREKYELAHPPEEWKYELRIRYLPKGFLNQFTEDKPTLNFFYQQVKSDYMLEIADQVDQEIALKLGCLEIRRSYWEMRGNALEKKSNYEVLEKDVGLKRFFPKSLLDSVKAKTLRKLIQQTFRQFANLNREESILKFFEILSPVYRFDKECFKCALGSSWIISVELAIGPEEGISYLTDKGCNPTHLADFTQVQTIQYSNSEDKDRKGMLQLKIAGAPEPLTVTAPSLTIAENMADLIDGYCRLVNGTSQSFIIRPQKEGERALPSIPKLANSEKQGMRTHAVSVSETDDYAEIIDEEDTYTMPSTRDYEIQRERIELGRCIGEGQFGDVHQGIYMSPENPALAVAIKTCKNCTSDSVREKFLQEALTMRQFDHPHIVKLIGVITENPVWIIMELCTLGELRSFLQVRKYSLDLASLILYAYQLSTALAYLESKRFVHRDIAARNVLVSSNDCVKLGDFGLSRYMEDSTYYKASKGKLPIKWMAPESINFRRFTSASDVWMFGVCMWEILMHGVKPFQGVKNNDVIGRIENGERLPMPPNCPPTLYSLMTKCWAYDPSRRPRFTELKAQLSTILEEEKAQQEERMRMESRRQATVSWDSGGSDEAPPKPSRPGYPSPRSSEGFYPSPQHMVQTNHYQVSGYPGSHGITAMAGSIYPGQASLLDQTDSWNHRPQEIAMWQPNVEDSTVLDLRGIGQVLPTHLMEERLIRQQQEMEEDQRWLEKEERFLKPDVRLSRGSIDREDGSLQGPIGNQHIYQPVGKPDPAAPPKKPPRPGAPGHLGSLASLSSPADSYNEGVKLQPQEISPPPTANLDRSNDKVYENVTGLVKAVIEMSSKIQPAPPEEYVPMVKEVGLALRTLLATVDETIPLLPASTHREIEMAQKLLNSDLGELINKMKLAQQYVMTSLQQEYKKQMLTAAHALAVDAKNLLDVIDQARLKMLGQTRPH

[4] = test system: Fibrinogen (Alexa647-labelled); assay: Alexa647-fibrinogen binding to printed small molecules – biochemical, small-molecule microarray, 635/667 nm fluorescence, artefact control for SMM control-protein annotation, profiling panel (AID 1131); conditions: fibrinogen-A647 binding fluorescence, higher = more signal;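 further: z-score merges 667 nm fluorescence with per-spot signal-to-noise over triplicate slides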
[5] = molecular target: Follistatin (Homo sapiens) (UniProt P19883); assay: FST protein binding to printed compounds – biochemical, small-molecule microarray, 635/667 nm fluorescence, primary screen (AID 1132); conditions: 635 nm fluorescence, higher = more signal
Sequence of Follistatin (Homo sapiens) (P19883 whole entry, looked up): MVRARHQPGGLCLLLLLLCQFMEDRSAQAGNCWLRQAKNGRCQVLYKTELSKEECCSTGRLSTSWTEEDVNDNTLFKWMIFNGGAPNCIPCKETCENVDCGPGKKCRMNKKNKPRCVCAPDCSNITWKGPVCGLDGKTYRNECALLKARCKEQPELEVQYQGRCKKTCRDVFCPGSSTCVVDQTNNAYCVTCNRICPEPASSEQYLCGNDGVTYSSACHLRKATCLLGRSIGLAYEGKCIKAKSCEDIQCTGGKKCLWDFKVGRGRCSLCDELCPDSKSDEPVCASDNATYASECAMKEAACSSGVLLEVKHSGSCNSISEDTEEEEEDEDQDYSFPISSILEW

[6] = molecular target: Fibroblast growth factor 2 (Homo sapiens) (UniProt P09038); assay: basic fibroblast growth factor binding to printed compounds – biochemical, small-molecule microarray, 635/667 nm fluorescence, primary screen (AID 1133); conditions: FGF2, fluorescence 635/667, higher = more signal
Sequence of Fibroblast growth factor 2 (Homo sapiens) (P09038 whole entry, looked up): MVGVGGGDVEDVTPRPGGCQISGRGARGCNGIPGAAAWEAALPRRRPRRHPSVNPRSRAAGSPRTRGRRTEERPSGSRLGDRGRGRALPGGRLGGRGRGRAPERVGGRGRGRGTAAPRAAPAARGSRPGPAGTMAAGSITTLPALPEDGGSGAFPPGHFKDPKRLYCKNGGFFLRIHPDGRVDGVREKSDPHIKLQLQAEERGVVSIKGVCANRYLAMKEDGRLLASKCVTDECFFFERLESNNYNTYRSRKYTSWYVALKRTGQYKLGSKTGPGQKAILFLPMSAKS

[7] = JC-1 mitochondrial potential readout, lung cancer cells – cell-based, A549, JC-1 fluorescence, basal, 24 h, 100 nL, profiling panel (AID 1138); conditions: higher = more signal;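 further: A549 lung adenocarcinoma cells under basal conditions with no added stimulus; test concentration not given here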
[8] = test system: Lefty1; assay: Lefty1 protein binding to printed compounds – biochemical, small-molecule microarray, 635/667 nm fluorescence, primary screen (AID 1139); conditions: fluorescence 635/667, higher = more signal
[9] = test system: wheat germ agglutinin (Triticum aestivum), Alexa647-labelled; assay: Alexa647-WGA lectin binding to printed small molecules – biochemical, small-molecule microarray, 635/667 nm fluorescence, artefact control for SMM control-protein annotation, profiling panel (AID 1140); conditions: WGA-A647 binding, 635 nm fluorescence, higher = more signal;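 further: score merges 667 nm feature emission with signal to noise over triplicate slides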
[10] = molecular target: Luciferin 4-monooxygenase (Photinus pyralis) (UniProt P08659); assay: inhibition of purified Photinus pyralis luciferase – biochemical, luminescence, purified enzyme, 2006 set, primary screen (AID 1141); conditions: purified firefly luciferase, SteadyGlo luminescence, 30 min; higher = more signal, called active from +8 up or from −8 down;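 further: cell-free assay with purified firefly luciferase at 100 ng per well in PBS; test concentration not given here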
Sequence of Luciferin 4-monooxygenase (Photinus pyralis) (P08659 whole entry, looked up): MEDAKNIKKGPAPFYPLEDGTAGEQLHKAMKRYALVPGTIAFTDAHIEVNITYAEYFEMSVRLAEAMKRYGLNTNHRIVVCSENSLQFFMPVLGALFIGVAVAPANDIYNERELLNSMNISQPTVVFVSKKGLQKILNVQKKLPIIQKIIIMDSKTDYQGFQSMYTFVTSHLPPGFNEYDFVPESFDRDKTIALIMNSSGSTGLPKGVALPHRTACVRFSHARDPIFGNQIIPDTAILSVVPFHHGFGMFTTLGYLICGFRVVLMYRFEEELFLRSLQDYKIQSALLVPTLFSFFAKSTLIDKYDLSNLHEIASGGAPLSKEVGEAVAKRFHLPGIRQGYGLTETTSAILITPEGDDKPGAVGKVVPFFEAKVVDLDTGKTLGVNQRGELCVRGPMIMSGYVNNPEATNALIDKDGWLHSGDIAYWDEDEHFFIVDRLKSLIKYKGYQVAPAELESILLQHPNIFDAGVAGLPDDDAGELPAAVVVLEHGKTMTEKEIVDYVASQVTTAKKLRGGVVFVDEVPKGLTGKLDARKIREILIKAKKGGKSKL

SMILES | composite z-score [1] | composite z-score [2] | composite z-score [3] | composite z-score [4] | composite z-score [5] | composite z-score [6] | z-score [7] | composite z-score [8] | composite z-score [9] | z-score [10]
COC(=O)[C@@]1(Cc2ccccc2CN=[N+]=[N-])N=C(c2ccc(OCCCO)cc2)O[C@H]1c1ccccc1N=[N+]=[N-] | -0.0307 | 0.339 | 1.96 | 0.694 | 0.832 | 0.0085 | -0.403 | 0.79 | 0.727 | -10.1 (active)
CN1C2C=C(c3ccc(CO)cc3)C(C3C(=O)N(C(N)=O)C(=O)C32)C1c1cccs1 (stereo not given) | -0.734 | -0.343 | -0.0644 | -0.25 | -0.513 | -0.676 | 1.38 | 0.358 | -0.543 | -1.49 (inactive)
O=C1O[C@H](c2ccccc2)[C@H](c2ccccc2)N2[C@H]1[C@@H](C(=O)Nc1nc3ccccc3s1)[C@]1(C(=O)Nc3ccc(C#CC4(O)CCCCCC4)cc31)[C@H]2c1ccc(O)cc1 | 1.71 | 1.2 | 0.164 | 1 | 1.29 | 1.31 | -2.35 | 0.666 | 0.856 | -1.27 (inactive)
C=CCN(C(=O)C1N(c2ccc(CCO)cc2)C(=O)C2C(C(=O)O)C3C=CC21O3)C(C)(C)C (stereo not given) | -1.51 | -0.55 | -0.612 | -1.4 | -2.8 | -2.13 | -0.112 | -3.43 | -2.09 | -0.163 (inactive)
COCCOC(=O)N1C(=O)[C@@]2(c3cc(C#CCNC(N)=O)ccc31)[C@H](c1ccccc1OCCO)N1[C@H](c3ccccc3)[C@H](c3ccccc3)OC(=O)[C@H]1[C@@H]2C(=O)NC[C@H](O)c1ccccc1 | 1.06 | 1.2 | 0.499 | 0.943 | 1.28 | 0.472 | -1.31 | 0.688 | 0.832 | 0.311 (inactive)
O=C(NCC(F)(F)F)[C@@H]1c2ccccc2C(=O)N(Cc2ccccc2Cl)[C@H]1c1ccc(CO)cc1 | 0.752 | -0.778 | -0.844 | -0.81 | -0.607 | -0.434 | 0.97 | -1.23 | -0.742 | -0.565 (inactive)
C#C[C@H](O[Si](C#Cc1ccccc1)(C(C)C)C(C)C)c1ccccc1 | 0.126 | -0.581 | -0.515 | -0.664 | -0.89 | -0.487 | -1.47 | -0.126 | -0.242 | 0.645 (inactive)
O=C/C=C/c1ccccc1Cl | -0.761 | -0.836 | 0.878 | 0.0503 | 0.0323 | -0.517 | 0.653 | -0.239 | 0.687 | -2.21 (inactive)
Cc1ccc(S[C@]2(C(=O)O)CC(=O)N(Cc3ccccc3)[C@@H]2c2ccc(CO)cc2)cc1 | -0.846 | 0.0745 | -0.412 | 0.0619 | -0.256 | 0.0167 | 1.31 | -0.532 | 0.0681 | -1.32 (inactive)
COCCOC(=O)N1C(=O)[C@@]2(c3cc(C#CC4=CCCCC4)ccc31)[C@H](C(=O)NC[C@H](O)c1ccccc1)[C@H]1C(=O)O[C@H](c3ccccc3)[C@H](c3ccccc3)N1[C@@H]2c1ccccc1OCCO | 0.69 | 1.17 | 0.985 | 0.943 | 1.34 | 0.825 | -1.49 | 1.09 | 1.09 | -0.855 (inactive)
CC(=O)NCCCC[C@@H]1NC(=O)[C@@H]2C[C@H](C(=O)NCCCCCCN(C)C)[C@H](c3ccc(O)cc3)N2C1=O | 2.82 | 1.26 | 0.383 | 0.53 | 1.34 | 1.56 | 0.543 | 1.58 | 1.25 | -0.916 (inactive)
COc1cccc([C@@H]2[C@@H](C)CC[C@H]3C(=O)N4[C@H](c5cccc(OC)c5)[C@@H](C)CC[C@H]4C(=O)N23)c1 | 0.584 | 0.276 | -0.175 | 0.817 | 0.614 | 0.428 | 1.55 | 0.418 | 0.248 | -1.78 (inactive)
O=C1C[C@@](C(=O)NCCN2CCOCC2)(c2ccc([N+](=O)[O-])cc2)[C@@H](c2ccc(CO)cc2)N1C1CCCCC1 | 0.926 | 0.666 | -0.442 | 0.63 | 1.16 | 1.22 | 1.11 | 0.0031 | 0.43 | -0.83 (inactive)
COCCCNC(=O)[C@@]1(Sc2ccc(C)cc2)CC(=O)N(Cc2cc(C(F)(F)F)cc(C(F)(F)F)c2)[C@@H]1c1ccc(CO)cc1I | -0.21 | -1.1 | 0.144 | -1.86 | -0.993 | -0.511 | 0.915 | -1.66 | -1.1 | -0.503 (inactive)
C[C@H]1C2[C@H](Cc3ccccc3)NC(=O)[C@]23C(=O)N[C@H](Cc2ccccc2)C(=O)N[C@@H](Cc2ccccc2)C(=O)NC/C=C\C/C=C/C3[C@@H]2O[C@]12C (stereo not given in full) | 0.133 | -0.318 | 0.838 | -1.84 | 0.162 | 0.0748 | 0.298 | -0.0066 | -0.125 | -1.06 (inactive)
CO[C@H]1COC(=O)CC=C[C@H](C)[C@@H](OC)COC(=O)[C@H](Cc2ccccc2)NC(=O)CC=C[C@@H]1C | -1.1 | -2.59 | 0.264 | -1.23 | 1.42 | 1.34 | 1.39 | 1.59 | -0.324 | -1.06 (inactive)
C=CCC(OC(C)=O)[C@@H]1[C@@H](N(Cc2ccc(-c3ccccc3)cc2)C(=O)c2ccc(-c3ccccc3)cc2)c2cc(OCCCO)ccc2N1C(=O)Cc1ccc(OC)cc1 (stereo not given in full) | -0.347 | 0.328 | 0.602 | 0.466 | 0.856 | 0.0338 | 0.764 | 0.0287 | 0.192 | -0.115 (inactive)
C=CC[C@]1(C(=O)OC)N=C(c2ccc(OCCCO)cc2)O[C@H]1c1ccccc1CN=[N+]=[N-] | 1.39 | 0.731 | 0.5 | -0.268 | 0.286 | 0.172 | 1.22 | -0.525 | 0.605 | -4.54 (inactive)
COc1ccc([Si](C)(C)[C@@H]2[C@@H](CCO)O[C@]3(C(=O)N(Cc4ccc(NC(=O)[C@H](C)O)cc4)c4ccccc43)[C@H]2C)cc1 | 1.79 | 1.06 | 0.293 | 0.94 | 0.403 | 0.137 | -1.61 | 0.215 | 0.852 | -0.546 (inactive)
O=C1O[C@H](c2ccccc2)[C@H](c2ccccc2)N2[C@H]1[C@@H](C(=O)NC[C@H](O)c1ccccc1)[C@]1(C(=O)Nc3ccc(C#CC4=CCCCC4)cc31)[C@H]2c1ccc(OCCO)cc1 | 0.879 | 1.19 | 0.73 | 0.874 | 1.2 | 0.527 | -1.76 | 1.26 | 0.944 | -1.4 (inactive)
NC(=O)NCC#Cc1ccc2c(c1)[C@]1(C(=O)N2)[C@H](C(N)=O)[C@H]2C(=O)O[C@H](c3ccccc3)[C@H](c3ccccc3)N2[C@@H]1c1ccccc1OCCO | -0.22 | 1.01 | -0.0788 | 0.543 | 1.23 | 0.66 | -0.525 | 0.472 | 0.174 | 0.171 (inactive)
Cc1ccc(S[C@]2(C(=O)NC(C)C)CC(=O)N(Cc3cc(C(F)(F)F)cc(C(F)(F)F)c3)[C@@H]2c2ccc(CO)cc2I)cc1 | 2.87 | -0.335 | 0.481 | -0.306 | 0.623 | 0.384 | 0.598 | -0.919 | 0.445 | 0.819 (inactive)
CCCC[C@H]1OB(O)C[C@H]2C1=C(COC)C[C@H]1C(=O)N(Cc3ccccc3)C(=O)[C@H]12 | -0.438 | 0.422 | 0.112 | 0.575 | 0.935 | 1.18 | 1.03 | 0.499 | 0.552 | -1.22 (inactive)
O=C(NCC(O)CO)[C@]1(Cc2ccccc2)N=C(c2ccc(OCCCO)cc2)O[C@@H]1c1ccccc1 (stereo not given in full) | 0.713 | 0.98 | 0.774 | 0.601 | 0.585 | -0.836 | 0.571 | -1.42 | 1.27 | -1.37 (inactive)
CCOC(=O)C[C@H]1[C@H](OC(=O)Cc2ccc3c(c2)OCO3)[C@@H](NC(=O)c2ccc3ccccc3c2)c2cc(OCCCO)ccc2N1C(=O)Cc1ccc(OC)cc1 | -0.708 | 0.836 | 0.211 | 0.561 | 0.413 | 0.441 | 0.751 | 0.55 | 0.353 | -0.953 (inactive)
COc1ccc(C(=O)Nc2ccc(CN3C(=O)[C@]4(O[C@H](CCn5cc(CCO)nn5)[C@@H]([Si](C)(C)c5ccc(OC)cc5)[C@@H]4C)c4ccccc43)cc2)cc1 | 0.748 | 1.13 | 0.203 | 0.92 | 0.867 | 1.57 | 1.14 | 0.426 | 0.798 | -1.26 (inactive)
O=C(N1CCCCC1)[C@@]1(CCS(=O)(=O)c2ccccc2)N=C(c2ccc(OCCCO)cc2)O[C@H]1c1ccccc1 | 1.9 | 1.26 | 0.556 | 0.328 | 1.25 | -0.0973 | 0.216 | -0.0953 | 0.0324 | -1.32 (inactive)
